The results in this text go back to PubChem BioAssay (EPA / NIEHS).

Inconclusive results are not listed. Active and inactive are the calls of the source. The calls were made as follows, unless noted: active = hit-call score of the fitted dose curve at least 0.9, where 1 is the maximum; inactive = score below 0.9.

Assay [1] can be described thus: ATG_Sox_CIS: Attagene CIS-FACTORIAL HepG2 Assay for human SRY-box transcription factor (SOX) (AID 2282960). As to conditions: HepG2 Attagene cis-factorial SOX reporter, mRNA; actives raise or lower the signal. In a few lines: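 Fluorescence-labelled cDNA fragments from reporter transcripts, sized by CE, give the signal. Cells: HepG2, transiently transfected with cis-regulated reporter units. Exposure 24 h; DMSO negative control; bidirectional curve fitting.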

Assay [2] addresses Transcription factor Sp1 (Homo sapiens) (UniProt P08047). Description: ATG_Sp1_CIS: Attagene CIS-FACTORIAL HepG2 Assay for human Specificity Protein 1 (Sp1) (AID 2282961). To be noted: HepG2 Sp1 cis-reporter transcription, actives raise or lower the signal. The method in brief:
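Chemicals are dosed onto HepG2 cells transfected with multiple cis-promoter reporter constructs, and after 24 h reporter RNA is reverse-transcribed, PCR-amplified and resolved by capillary electrophoresis for fluorescence quantitation; activity is scored up or down against DMSO.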

Assay [3] can be described thus: ATG_SREBP_CIS: Attagene CIS-FACTORIAL HepG2 Assay for human Sterol Regulatory Element Binding (SREBP) (AID 2282962). To be noted: HepG2 Attagene cis-factorial SREBP reporter, mRNA; actives raise or lower the signal. In a few lines:
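HepG2 cells transiently transfected with multiplexed cis-element reporter units report endogenous transcription factor activity. After 24 h of chemical exposure, reporter mRNA was quantified by RT-PCR, 6-FAM labelling, HpaI digestion and capillary electrophoresis; bidirectional fits used DMSO as baseline.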

A short description of assay [4]: ATG_TA_CIS: Attagene CIS-FACTORIAL HepG2 Assay for human TA Basal Promoter (AID 2282964). To be noted: HepG2 Attagene CIS-factorial TA basal promoter reporter; actives raise or lower the signal. The method in brief: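 Transfected HepG2, 24 h compound exposure; RNA → RT-PCR → FAM primer extension → HpaI cut → CE fluorescence. Gain/loss-of-signal fitted against DMSO negative control. Background-control readout.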

Assay [5] is described as follows: ATG_TCF_b_cat_CIS: Attagene CIS-FACTORIAL HepG2 Assay for human T-Cell-Factor with beta-catenin (TCF/b-cat) (AID 2282965). To be noted: HepG2 TCF/beta-catenin cis-reporter transcription, actives raise or lower the signal. In a few lines:
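Cells of the HepG2 line carry transiently transfected reporter units whose promoters respond to endogenous factors. Twenty-four hours post-dosing, reporter mRNA induction is measured by fluorescent RT-PCR and capillary electrophoresis, with DMSO as baseline.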

Assay [6] can be described thus: ATG_TAL_CIS: Attagene CIS-FACTORIAL HepG2 Assay for human TAL Basal Promoter (AID 2282966).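 Also: background control endpoint measuring basal TAL promoter reporter mRNA not a specific factor.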 As to conditions: HepG2 Attagene cis-factorial TAL promoter reporter; actives raise or lower the signal. The method in brief: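 In this cell-based multiplex, HepG2 liver cells bearing cis-promoter reporter constructs are dosed for 24 hours. Total RNA is reverse-transcribed and amplified, labelled fragments are sized by capillary electrophoresis, and signal changes are fitted bidirectionally versus DMSO.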

The nature of assay [7]: ATG_TGFb_CIS: Attagene CIS-FACTORIAL HepG2 Assay for human Transforming Growth Factor (TGF) (AID 2282967). As to conditions: HepG2 Attagene CIS TGFb reporter, mRNA transcription; actives raise or lower the signal. The method in brief:
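Readout: fluorescently labeled reporter cDNA fragments resolved by capillary electrophoresis after RT-PCR. Transfected HepG2 cells dosed for 24 h; endogenous TF activity at TGFB1-linked cis element; gain or loss fitted relative to DMSO.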

The nature of assay [8]: ATG_VDRE_CIS: Attagene CIS-FACTORIAL HepG2 Assay for human Vitamin D Receptor Element (VDRE) (AID 2282968). To be noted: HepG2 VDRE cis-reporter transcription, actives raise or lower the signal. In a few lines: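 Cell-based multiplexed reporter format in human liver HepG2 cells, 24 h post-dose. Fluorescence from capillary electrophoresis of reporter cDNA gives the signal, with DMSO as negative control and baseline.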

Assay [9] addresses Nuclear receptor subfamily 1 group I member 3 (Homo sapiens) (UniProt Q14994). Description: ATG_CAR_TRANS: Attagene TRANS-FACTORIAL HepG2 Assay for human Constitutive Androstane Receptor (CAR) (AID 2282969; active = hit-call score of the fitted dose curve at least 0.9, where 1 is the maximum;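 also: activators raise reporter mRNA above DMSO so AC50 marks induction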). As to conditions: HepG2 Attagene TRANS-FACTORIAL CAR reporter. In a few lines: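 HepG2 cells transiently transfected with GAL4-UAS reporter units; TRANS format reads activity of exogenous chimeric NR-Gal4 protein. After 24 h dosing, reporter mRNA quantified by RT-PCR, 6-FAM labelling and capillary electrophoresis; gain of signal fitted against DMSO.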

Assay [10] addresses Estrogen receptor (Homo sapiens) (UniProt P03372). The assay can be described thus: ATG_ERa_TRANS: Attagene TRANS-FACTORIAL HepG2 Assay for human Estrogen Receptor alpha (ERa) (AID 2282970; active = hit-call score of the fitted dose curve at least 0.9, where 1 is the maximum). As to conditions: HepG2 Attagene TRANS ERa GAL4 reporter, mRNA. The method in brief:
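After 24 h of compound treatment, RNA from HepG2 cells bearing transfected GAL4-UAS reporter constructs is converted to cDNA, amplified and fluorescently labelled. Capillary electrophoresis resolves the ERa-linked reporter; DMSO serves as negative control.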

For assay [11], the target named is X-box-binding protein 1 (Homo sapiens) (UniProt P17861). Description: ATG_Xbp1_CIS: Attagene CIS-FACTORIAL HepG2 Assay for human X-box Binding Protein 1 (XBP1) (AID 2282972). To be noted: HepG2 XBP1 cis-element reporter, Attagene multiplex; actives raise or lower the signal. The method in brief: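 HepG2 cells transiently transfected with cis-regulated multiple reporter transcription units; endogenous transcription factor activity measured 24 hours after chemical dosing. Reporter mRNA quantified by RT-PCR, 6-FAM primer extension, HpaI digestion and capillary electrophoresis; bidirectional fitting versus DMSO.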
Chain of X-box-binding protein 1 (Homo sapiens) (P17861 whole entry, looked up): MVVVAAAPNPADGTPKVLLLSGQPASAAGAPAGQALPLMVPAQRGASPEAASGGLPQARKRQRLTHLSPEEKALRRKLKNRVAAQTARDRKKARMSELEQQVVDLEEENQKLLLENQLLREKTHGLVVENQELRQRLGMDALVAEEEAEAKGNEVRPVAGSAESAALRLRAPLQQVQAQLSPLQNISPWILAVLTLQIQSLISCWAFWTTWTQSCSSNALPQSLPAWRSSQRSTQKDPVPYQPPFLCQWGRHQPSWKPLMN

The nature of assay [12]: ATG_M_19_TRANS: Attagene TRANS-FACTORIAL HepG2 Assay for M19 Transcription Factor (Internal Marker) (AID 2282974; active = hit-call score of the fitted dose curve at least 0.9, where 1 is the maximum). As to conditions: HepG2 Attagene TRANS-FACTORIAL M19 internal marker reporter. In a few lines:
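Multiplexed TRANS format: HepG2 liver cells bearing transient GAL4-UAS reporter units, chemical treatment 24 h, reporter transcripts quantified by RT-PCR plus capillary electrophoresis. DMSO defines baseline.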

Assay [13] addresses Glucocorticoid receptor (Homo sapiens) (UniProt P04150). Description: ATG_GR_TRANS: Attagene TRANS-FACTORIAL HepG2 Assay for human Glucocorticoid Receptor (GR) (AID 2282978; active = hit-call score of the fitted dose curve at least 0.9, where 1 is the maximum;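 also: activators score as hits since higher reporter transcript over DMSO is fitted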). As to conditions: HepG2 Attagene TRANS GR reporter, mRNA transcription. The method in brief:
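Transiently transfected HepG2 cells express chimeric NR-GAL4 proteins acting on GAL4-UAS reporter units. Compounds are applied for 24 h. mRNA induction over DMSO is measured by capillary electrophoresis.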

Assay [14] deals with Oxysterols receptor LXR-alpha (Homo sapiens) (UniProt Q13133). Description: ATG_LXRa_TRANS: Attagene TRANS-FACTORIAL HepG2 Assay for human Liver X Receptor alpha (LXRa) (AID 2282980; active = hit-call score of the fitted dose curve at least 0.9, where 1 is the maximum). As to conditions: HepG2 Attagene TRANS reporter, LXRa transactivation. The method in brief: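 Read-out: reporter transcript levels by RT-PCR plus capillary electrophoresis, fluorescence intensity. Transiently transfected HepG2, exogenous NR-GAL4 chimera, GAL4-UAS reporters; 24 h compound exposure. Activity = increase over DMSO negative control.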
Chain of Oxysterols receptor LXR-alpha (Homo sapiens) (Q13133 whole entry, looked up, the tested form may be a part): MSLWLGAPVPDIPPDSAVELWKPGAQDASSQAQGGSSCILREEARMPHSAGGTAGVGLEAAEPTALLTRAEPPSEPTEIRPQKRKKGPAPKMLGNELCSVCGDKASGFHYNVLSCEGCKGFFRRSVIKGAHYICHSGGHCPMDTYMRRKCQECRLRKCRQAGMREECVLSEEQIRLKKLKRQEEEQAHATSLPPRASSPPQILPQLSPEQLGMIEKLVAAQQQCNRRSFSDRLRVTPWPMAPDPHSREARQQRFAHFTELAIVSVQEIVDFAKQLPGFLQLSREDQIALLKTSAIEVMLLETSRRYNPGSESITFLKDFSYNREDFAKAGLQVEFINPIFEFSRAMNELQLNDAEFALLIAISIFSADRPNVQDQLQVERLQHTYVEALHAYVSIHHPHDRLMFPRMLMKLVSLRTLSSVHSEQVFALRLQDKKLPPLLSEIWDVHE

Assay [15] concerns the target Oxysterols receptor LXR-beta (Homo sapiens) (UniProt P55055). Description: ATG_LXRb_TRANS: Attagene TRANS-FACTORIAL HepG2 Assay for human Liver X Receptor beta (LXRb) (AID 2282981; active = hit-call score of the fitted dose curve at least 0.9, where 1 is the maximum). To be noted: HepG2 Attagene TRANS GAL4-LXRb reporter, mRNA. In a few lines: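 Gain-of-signal mRNA reporter endpoint, DMSO as negative control. Transiently transfected HepG2 cells carrying the NR-Gal4 chimera and GAL4-UAS reporter units were treated 24 h; transcripts quantified by RT-PCR and capillary electrophoresis fluorescence.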

Assay [16] concerns the target Androgen receptor (Homo sapiens) (UniProt P10275). Description: ATG_AR_TRANS: Attagene TRANS-FACTORIAL HepG2 Assay for human Androgen Receptor (AR) (AID 2282973; active = hit-call score of the fitted dose curve at least 0.9, where 1 is the maximum). As to conditions: HepG2 Attagene TRANS-FACTORIAL AR reporter transcription. The method in brief: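 Readout is reporter transcript abundance, quantified by fluorescent RT-PCR products separated on capillary electrophoresis. Human HepG2 liver cells carried transiently transfected NR-Gal4 chimera plus GAL4-UAS reporter constructs and were dosed for 24 h; activity scored upward versus DMSO.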

Assay [17] in a line: ATG_GAL4_TRANS: Attagene TRANS-FACTORIAL HepG2 Assay for GAL4 (Internal Marker) (AID 2282976; active = hit-call score of the fitted dose curve at least 0.9, where 1 is the maximum). As to conditions: HepG2 Attagene TRANS GAL4 internal marker reporter. The method in brief: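 RT-PCR/capillary electrophoresis readout of reporter mRNA. HepG2, transient MRTU transfection (GAL4-UAS reporters), 24 h compound exposure. Background-control endpoint, positive direction vs DMSO baseline.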

The target of assay [18] is Bile acid receptor (Homo sapiens) (UniProt Q96RI1). The assay can be described thus: ATG_FXR_TRANS: Attagene TRANS-FACTORIAL HepG2 Assay for Farnesoid X Receptor (FXR) (AID 2282979; active = hit-call score of the fitted dose curve at least 0.9, where 1 is the maximum;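 also: hits raise reporter mRNA above DMSO so AC50 marks FXR activation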). As to conditions: HepG2 Attagene TRANS FXR-GAL4 reporter transcription. The method in brief: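 Read-out: fluorescent reporter transcripts quantified by capillary electrophoresis after RT-PCR of total RNA. Source cells were HepG2 transiently carrying chimeric NR-GAL4 plus GAL4-UAS reporter units, dosed 24 h. Activity fitted upward relative to DMSO baseline.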
Chain of Bile acid receptor (Homo sapiens) (Q96RI1 whole entry, looked up, the tested form may be a part): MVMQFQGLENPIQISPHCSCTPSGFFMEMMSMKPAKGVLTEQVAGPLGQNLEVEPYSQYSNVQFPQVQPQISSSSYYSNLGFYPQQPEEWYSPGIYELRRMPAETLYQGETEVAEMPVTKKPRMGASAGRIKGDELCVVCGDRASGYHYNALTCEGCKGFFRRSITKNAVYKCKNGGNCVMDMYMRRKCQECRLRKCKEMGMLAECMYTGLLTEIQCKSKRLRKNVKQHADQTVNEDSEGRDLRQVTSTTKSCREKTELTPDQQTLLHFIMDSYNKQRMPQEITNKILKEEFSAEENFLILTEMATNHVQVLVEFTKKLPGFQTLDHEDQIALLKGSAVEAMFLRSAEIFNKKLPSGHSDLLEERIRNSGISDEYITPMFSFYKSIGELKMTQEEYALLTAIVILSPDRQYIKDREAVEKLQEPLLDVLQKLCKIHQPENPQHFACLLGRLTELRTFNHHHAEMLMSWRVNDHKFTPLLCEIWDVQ

Assay [19] deals with Steroid hormone receptor ERR1 (Homo sapiens) (UniProt P11474). Description: ATG_ERRa_TRANS: Attagene TRANS-FACTORIAL HepG2 Assay for human Estrogen-Related Receptor alpha (ERRa) (AID 2282971; active = hit-call score of the fitted dose curve at least 0.9, where 1 is the maximum). To be noted: HepG2 Attagene TRANS reporter, ERRa transactivation. In a few lines:
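Transfected HepG2, 24 h dosing, ERRa-Gal4 chimera driving GAL4-UAS reporter. Readout: reporter mRNA via RT-PCR plus capillary electrophoresis (fluorescence). Positive direction vs DMSO control.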

Chain of Glucocorticoid receptor (Homo sapiens) (P04150 whole entry, looked up, the tested form may be a part): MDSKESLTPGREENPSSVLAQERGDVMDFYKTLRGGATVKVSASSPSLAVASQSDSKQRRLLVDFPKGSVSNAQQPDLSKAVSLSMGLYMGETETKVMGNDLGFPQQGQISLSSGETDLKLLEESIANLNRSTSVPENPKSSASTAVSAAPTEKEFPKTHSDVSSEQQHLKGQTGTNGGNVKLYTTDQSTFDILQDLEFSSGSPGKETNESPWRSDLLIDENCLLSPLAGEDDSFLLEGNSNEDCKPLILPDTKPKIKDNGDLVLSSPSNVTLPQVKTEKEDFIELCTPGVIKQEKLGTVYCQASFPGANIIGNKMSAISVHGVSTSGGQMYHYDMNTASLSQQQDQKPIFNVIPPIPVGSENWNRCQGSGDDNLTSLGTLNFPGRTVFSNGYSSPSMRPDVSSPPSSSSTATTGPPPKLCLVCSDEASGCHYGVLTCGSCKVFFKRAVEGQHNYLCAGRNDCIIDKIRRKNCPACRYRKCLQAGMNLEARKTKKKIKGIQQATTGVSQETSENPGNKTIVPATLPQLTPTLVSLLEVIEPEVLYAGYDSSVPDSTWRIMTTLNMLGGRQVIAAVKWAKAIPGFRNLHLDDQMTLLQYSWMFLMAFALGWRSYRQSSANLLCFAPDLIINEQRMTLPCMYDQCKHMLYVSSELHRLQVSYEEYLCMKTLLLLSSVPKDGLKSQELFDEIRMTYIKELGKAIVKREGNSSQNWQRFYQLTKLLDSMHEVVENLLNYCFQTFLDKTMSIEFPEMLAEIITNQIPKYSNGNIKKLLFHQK
Chain of Oxysterols receptor LXR-beta (Homo sapiens) (P55055 whole entry, looked up, the tested form may be a part): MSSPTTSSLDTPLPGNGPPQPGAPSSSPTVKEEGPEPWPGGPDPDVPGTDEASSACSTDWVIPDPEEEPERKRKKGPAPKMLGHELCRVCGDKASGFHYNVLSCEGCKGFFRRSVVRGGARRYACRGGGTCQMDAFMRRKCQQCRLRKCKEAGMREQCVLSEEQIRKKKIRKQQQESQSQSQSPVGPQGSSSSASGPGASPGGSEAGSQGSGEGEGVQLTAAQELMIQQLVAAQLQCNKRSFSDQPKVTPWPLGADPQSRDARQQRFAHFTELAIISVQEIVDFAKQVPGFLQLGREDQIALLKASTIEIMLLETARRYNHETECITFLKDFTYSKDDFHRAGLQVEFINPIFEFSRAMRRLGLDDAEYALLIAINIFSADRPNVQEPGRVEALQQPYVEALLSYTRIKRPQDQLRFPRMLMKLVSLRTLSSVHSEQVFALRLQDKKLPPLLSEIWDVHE
Chain of Nuclear receptor subfamily 1 group I member 3 (Homo sapiens) (Q14994 whole entry, looked up, the tested form may be a part): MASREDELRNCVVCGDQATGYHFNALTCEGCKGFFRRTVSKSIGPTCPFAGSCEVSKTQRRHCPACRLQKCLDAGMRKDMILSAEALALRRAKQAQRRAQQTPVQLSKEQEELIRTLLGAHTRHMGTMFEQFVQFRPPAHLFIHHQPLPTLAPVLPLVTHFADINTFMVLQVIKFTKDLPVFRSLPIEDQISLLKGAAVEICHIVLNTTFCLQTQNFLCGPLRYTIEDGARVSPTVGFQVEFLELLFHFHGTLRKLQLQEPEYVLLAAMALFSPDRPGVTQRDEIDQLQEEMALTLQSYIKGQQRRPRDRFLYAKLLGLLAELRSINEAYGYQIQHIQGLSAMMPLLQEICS
Chain of Estrogen receptor (Homo sapiens) (P03372 whole entry, looked up, the tested form may be a part): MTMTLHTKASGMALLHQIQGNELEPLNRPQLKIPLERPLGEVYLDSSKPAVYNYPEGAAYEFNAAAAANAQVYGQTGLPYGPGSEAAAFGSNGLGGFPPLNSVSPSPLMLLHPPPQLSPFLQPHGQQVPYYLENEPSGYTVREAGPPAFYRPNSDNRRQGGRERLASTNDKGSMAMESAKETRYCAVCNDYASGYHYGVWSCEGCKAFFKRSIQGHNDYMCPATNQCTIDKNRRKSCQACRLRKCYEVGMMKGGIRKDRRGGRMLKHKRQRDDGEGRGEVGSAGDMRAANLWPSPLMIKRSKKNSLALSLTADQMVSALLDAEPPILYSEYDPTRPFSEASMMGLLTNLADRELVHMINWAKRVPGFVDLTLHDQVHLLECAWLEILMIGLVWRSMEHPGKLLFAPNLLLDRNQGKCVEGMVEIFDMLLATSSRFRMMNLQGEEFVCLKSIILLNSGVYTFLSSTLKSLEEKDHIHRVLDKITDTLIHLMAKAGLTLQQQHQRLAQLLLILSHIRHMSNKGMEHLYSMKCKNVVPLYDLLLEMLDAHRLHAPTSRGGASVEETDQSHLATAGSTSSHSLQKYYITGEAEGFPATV
Chain of Transcription factor Sp1 (Homo sapiens) (P08047 whole entry, looked up): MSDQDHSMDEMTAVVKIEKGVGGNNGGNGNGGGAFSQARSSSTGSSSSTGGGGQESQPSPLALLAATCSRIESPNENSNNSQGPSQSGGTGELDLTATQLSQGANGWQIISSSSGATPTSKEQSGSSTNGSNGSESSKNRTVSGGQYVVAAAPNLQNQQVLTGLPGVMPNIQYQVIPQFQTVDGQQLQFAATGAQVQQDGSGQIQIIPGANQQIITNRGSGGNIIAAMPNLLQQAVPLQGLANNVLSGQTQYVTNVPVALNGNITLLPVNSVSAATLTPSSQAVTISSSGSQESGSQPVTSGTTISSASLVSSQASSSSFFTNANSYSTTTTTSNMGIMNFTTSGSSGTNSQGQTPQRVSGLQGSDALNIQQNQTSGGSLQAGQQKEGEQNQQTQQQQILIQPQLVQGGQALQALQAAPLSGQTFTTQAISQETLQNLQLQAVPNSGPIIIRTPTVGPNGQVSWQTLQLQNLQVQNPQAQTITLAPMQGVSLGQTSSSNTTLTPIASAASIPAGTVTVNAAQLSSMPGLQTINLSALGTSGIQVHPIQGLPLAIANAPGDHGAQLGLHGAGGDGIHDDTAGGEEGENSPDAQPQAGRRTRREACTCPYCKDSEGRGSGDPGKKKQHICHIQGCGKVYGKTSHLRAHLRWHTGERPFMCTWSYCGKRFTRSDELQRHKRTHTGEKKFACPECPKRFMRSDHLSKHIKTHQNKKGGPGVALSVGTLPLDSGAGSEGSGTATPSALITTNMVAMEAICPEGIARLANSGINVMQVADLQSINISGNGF
Chain of Steroid hormone receptor ERR1 (Homo sapiens) (P11474 whole entry, looked up, the tested form may be a part): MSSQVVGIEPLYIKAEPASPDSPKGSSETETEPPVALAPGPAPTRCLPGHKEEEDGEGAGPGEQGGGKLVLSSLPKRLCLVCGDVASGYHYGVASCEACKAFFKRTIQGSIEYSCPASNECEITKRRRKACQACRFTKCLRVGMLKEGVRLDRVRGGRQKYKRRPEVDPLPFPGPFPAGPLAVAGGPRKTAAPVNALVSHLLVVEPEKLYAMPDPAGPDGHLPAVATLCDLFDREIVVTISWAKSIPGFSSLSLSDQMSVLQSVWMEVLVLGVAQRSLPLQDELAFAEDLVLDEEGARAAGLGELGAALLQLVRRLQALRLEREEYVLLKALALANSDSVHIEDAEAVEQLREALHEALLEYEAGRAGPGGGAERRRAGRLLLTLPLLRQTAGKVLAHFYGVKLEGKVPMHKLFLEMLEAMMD

`CC(=O)C(Cl)C(=O)N(C)C` (stereo unspecified): the outcome in assay [1], in assay [2], in assay [3], in assay [4], in [5] and in assay [6] was inactive. In addition, the outcome in assay [7], in assay [8], in assay [9], in assay [10], in [11] and in assay [12] was inactive. Moreover, the compound was classed as inactive in assay [13], in assay [14] and in assay [15].
Regarding `CCc1ccccc1C`, the result in assay [1], in assay [2], in assay [3], in assay [4], in assay [5] and in [6] was inactive. Moreover, the result in assay [7], in [8], in assay [11], in assay [16], in assay [12] and in [17] was inactive. The outcome in assay [13], in assay [14] and in [15] was inactive.
For `CCNc1nc(NC(C)(C)C)nc(SC)n1`, the call in assay [1], in [2], in [3], in assay [4], in assay [5] and in [6] was inactive. The compound was classed as inactive in assay [7], in [10], in assay [11], in assay [13], in assay [18] and in [14]. The result in [15] was inactive. Moreover, the AC50 in [8] was 31.8 µM (active).
Consider `ClC1=C(Cl)[C@]2(Cl)[C@@H]3[C@@H](Cl)[C@@H](Cl)C[C@@H]3[C@@]1(Cl)C2(Cl)Cl`, for which the result in assay [1], in [2], in assay [3], in [4], in assay [5] and in assay [6] was inactive. Also, the outcome in [7], in assay [8], in [9], in [10], in assay [11] and in [17] was inactive. The outcome in assay [13], in [14] and in assay [15] was inactive.
Consider `O=C(O)C(Cl)(Cl)Cl`, for which the compound was called inactive in assay [1], in [2], in [3], in assay [5], in [6] and in assay [7]. For the same compound, the compound was classed as inactive in assay [8], in [11], in assay [12], in [17], in assay [14] and in assay [15].
Consider `O=Cc1cccc(Oc2ccccc2)c1`, for which the call in assay [1], in assay [2], in assay [3], in [4], in [5] and in [6] was inactive. Also, the call in assay [7], in [8], in assay [9] and in assay [11] was inactive. Also, the AC50 in assay [10] is 26.6 µM (active).
For the compound `NC(=O)O`, the call in assay [1], in assay [2], in assay [3], in assay [4], in assay [5] and in assay [6] was inactive. For the same compound, the compound was classed as inactive in assay [7], in assay [8], in assay [9], in assay [10], in [19] and in [11]. Further, the call in assay [12], in [17], in assay [14] and in [15] was inactive.
On to `COC(=O)Cc1ccccc1`, for which the result in assay [1], in assay [2], in assay [3], in [4], in assay [5] and in assay [6] was inactive. Further, the result in assay [7], in assay [8], in assay [9], in [11], in assay [12] and in assay [13] was inactive. Also, in assay [14], the compound was called inactive.
